According to a collection of fitness landscapes (doi:10.1016/j.celrep.2020.107928):
Over roughly 81,000 sequences, “one-hybrid fitness for binding NBS DNA” has its median near -0.1; the highest 2% begin near 0.36. Many of the other results were omitted from the sample, so the highest values are more common in it than they were.

B1: Caulobacter ParB omega fusion; a variant is named by its letters at X, in order, B8GW30 (parent)
chain: MESVVVGEPGMSEGRRGLGRGLSALLGEVDAAPAQAPGEQLGGSREAPIEILQRNPDQPRRTFREEDLEDLSNSIREKGVLQPILVRPSPDTAGEYQIVAGERAWRAAQRAGLKTVPIMVRELDDLAVLEIGIIENVQRADLNVLEEALSYKVLMEKFERTQENIAQTIGKSXSHVANXMRLLXLPDEVQSYLVSGELTAXHARAIAAAADPVALAKQIIEGGLSVRETEALARKAPNLSAGKSKGGRPPRVKDTDTQALESDLSSVLGLDVSIDHRGSTGTLTITYATLEQLDDLCNRLTRGI

Variants of: B1
Experiment: one-hybrid fitness for binding NBS DNA (the Noc-binding site; scaled: cognate 1, non-cognate 0); higher = stronger binding
Conditions: with NBS DNA site
Procedure, shortened: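 Bacterial one-hybrid selection in E. coli USO rpoZ- hisB- pyrF- with a HIS3 reporter carrying the site 19 bp from the promoter, screening Caulobacter ParB libraries with four specificity codons randomised (NNS). Cells grew 48 hours at 37°C on M9-minus-histidine plus 0.1 mM IPTG and 5 mM 3-AT. Plasmids before and after selection were Illumina-sequenced, three replicate libraries pooled, and variants under 10 reads dropped. Fitness is the log change in variant-to-wild-type read ratio, rescaled to cognate 1, non-cognate 0.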

Row | Variant | one-hybrid fitness for binding NBS DNA
1 | NEMS | ≤ 0.2
2 | SEDT | ≤ 0.2
3 | RTFF | ≤ 0.2
4 | RCKV | 0.23
5 | RCNV | ≤ 0.2
6 | RCEV | ≤ 0.2
7 | RRNV | 0.456
8 | RNEV | 0.385
9 | RRRV | 0.655
10 | RRVV | 0.229
11 | RRDV | 0.223
12 | RRKV | 0.694
13 | RCRV | 0.257
14 | RRYV | 0.254
15 | RNYV | ≤ 0.2
16 | AVRK | ≤ 0.2
17 | KHMG | ≤ 0.2
18 | LTMT | ≤ 0.2
19 | MTLT | ≤ 0.2
20 | VSMY | ≤ 0.2
21 | WPTG | ≤ 0.2
22 | TWNS | ≤ 0.2
23 | VPYS | ≤ 0.2
24 | QQRW | 0.373

Row | Variant | one-hybrid fitness for binding NBS DNA
25 | QQYW | ≤ 0.2
26 | QQKW | 0.382
27 | QQFW | ≤ 0.2
28 | QQDW | ≤ 0.2
29 | QQVW | ≤ 0.2
30 | PDLF | ≤ 0.2
31 | GASG | ≤ 0.2
32 | IEFV | ≤ 0.2
33 | HVSS | ≤ 0.2
34 | QPRQ | ≤ 0.2
35 | QTCQ | ≤ 0.2
36 | QSDQ | ≤ 0.2
37 | QCRQ | 0.527
38 | QRYQ | 0.35
39 | QSYQ | ≤ 0.2
40 | QHRQ | 0.33
41 | QTRQ | 0.581
42 | QRRQ | 0.496
43 | QSRQ | 0.413
44 | QRIQ | ≤ 0.2
45 | QTYQ | ≤ 0.2
46 | AGTH | ≤ 0.2
47 | MNRA | ≤ 0.2
48 | FAPL | ≤ 0.2

Row | Variant | one-hybrid fitness for binding NBS DNA
49 | KVYR | ≤ 0.2
50 | IVTS | ≤ 0.2
51 | MDCS | ≤ 0.2
52 | CHRG | ≤ 0.2
53 | PCMS | ≤ 0.2
54 | KLNI | ≤ 0.2
55 | PANI | ≤ 0.2
56 | HTQS | ≤ 0.2
57 | DLLT | ≤ 0.2
58 | QMRQ | 0.437
59 | QMSQ | 0.242
60 | QKRQ | 0.415
61 | QMLQ | ≤ 0.2
62 | QKSQ | ≤ 0.2
63 | QKNQ | 0.245
64 | WNMG | ≤ 0.2
65 | PCVV | ≤ 0.2
66 | QGRA | ≤ 0.2
67 | TPPQ | ≤ 0.2
68 | QTAT | 0.595
69 | QTFT | 0.515
70 | QTFM | ≤ 0.2
71 | QTAF | ≤ 0.2
72 | QTAG | ≤ 0.2

Row | Variant | one-hybrid fitness for binding NBS DNA
73 | QTFC | ≤ 0.2
74 | MPRS | ≤ 0.2
75 | QVPV | ≤ 0.2
76 | YMPV | ≤ 0.2
77 | QSQA | 0.248
78 | QPQA | ≤ 0.2
79 | QRQA | 0.611
80 | QAQA | 0.252
81 | QHQA | 0.315
82 | QCQA | 0.372
83 | RPSR | ≤ 0.2
84 | RCSR | 0.527
85 | RFSR | 0.248
86 | RSSN | ≤ 0.2
87 | RSSH | ≤ 0.2
88 | RSSR | 0.437
89 | CVPS | ≤ 0.2
90 | VSVV | ≤ 0.2
91 | PVFF | ≤ 0.2
92 | GQRG | ≤ 0.2
93 | KRVA | ≤ 0.2
94 | KRRA | 0.524
95 | KCKA | ≤ 0.2
96 | KRDA | ≤ 0.2

Row | Variant | one-hybrid fitness for binding NBS DNA
97 | KRNA | 0.384
98 | KRKA | 0.552
99 | KRYA | 0.313
100 | KCNA | ≤ 0.2
101 | KRFA | 0.277
102 | QDQP | ≤ 0.2
103 | VKIM | ≤ 0.2
104 | TAPS | ≤ 0.2
105 | DPGG | ≤ 0.2
106 | TPCF | ≤ 0.2
107 | YQMR | ≤ 0.2
108 | QSRH | 0.535
109 | QCYH | 0.257
110 | QCRH | 0.693
111 | QSRP | 0.242
112 | QSYH | ≤ 0.2
113 | QPRH | ≤ 0.2
114 | HHWC | ≤ 0.2
115 | RSYR | 0.381
116 | RFYR | ≤ 0.2
117 | RSIR | 0.207
118 | RFDR | ≤ 0.2
119 | RCYR | 0.518
120 | RSPR | ≤ 0.2

Row | Variant | one-hybrid fitness for binding NBS DNA
121 | RPYR | ≤ 0.2
122 | RCRR | 0.77
123 | RCDR | 0.255
124 | RPRR | ≤ 0.2
125 | RFRR | 0.486
126 | RDRR | ≤ 0.2
127 | RPCV | ≤ 0.2
128 | MHMS | ≤ 0.2
129 | FEYF | ≤ 0.2
130 | SDMT | ≤ 0.2
131 | MIYS | ≤ 0.2
132 | TKTV | ≤ 0.2
133 | PMHR | ≤ 0.2
134 | LLCI | ≤ 0.2
135 | RSRP | ≤ 0.2
136 | RSRR | 0.664
137 | QQPL | ≤ 0.2
138 | PLCI | ≤ 0.2
139 | GLAR | ≤ 0.2
140 | HQST | ≤ 0.2
141 | TWRR | ≤ 0.2
142 | QYDT | 0.272
143 | QYNT | 0.488
144 | QYGC | ≤ 0.2

Row | Variant | one-hybrid fitness for binding NBS DNA
145 | QYIR | 0.346
146 | QYGT | 0.421
147 | QYYR | 0.466
148 | QYLR | 0.436
149 | QYLS | 0.256
150 | QYNP | ≤ 0.2
151 | QYGK | ≤ 0.2
152 | QYLP | ≤ 0.2
153 | QYPR | 0.27
154 | NGTR | ≤ 0.2
155 | DDKT | ≤ 0.2
156 | MCAC | ≤ 0.2
157 | HSLM | ≤ 0.2
158 | FAHM | ≤ 0.2
159 | KQAV | ≤ 0.2
160 | DLQG | ≤ 0.2
161 | QYGM | ≤ 0.2
162 | QYCN | ≤ 0.2
163 | QYER | 0.31
164 | QYHP | ≤ 0.2
165 | QYGG | ≤ 0.2
166 | QYCS | 0.301
167 | QYCR | 0.462
168 | QYHN | ≤ 0.2

Row | Variant | one-hybrid fitness for binding NBS DNA
169 | QYRF | 0.248
170 | QYRR | 0.979
171 | QYHS | 0.417
172 | QYGR | 0.553
173 | WNEY | ≤ 0.2
174 | VWCR | ≤ 0.2
175 | ATSP | ≤ 0.2
176 | GRTC | ≤ 0.2
177 | VDLS | ≤ 0.2
178 | QYNR | 0.599
179 | QYGS | 0.377
180 | QYGN | ≤ 0.2
181 | QYGD | ≤ 0.2
182 | QYSR | 0.499
183 | QYNH | 0.246
184 | QYDR | 0.305
185 | QYDS | 0.203
186 | QYNN | ≤ 0.2
187 | QYSN | ≤ 0.2
188 | QYSD | ≤ 0.2
189 | QYNS | 0.437
190 | KTNH | ≤ 0.2
191 | HNTA | ≤ 0.2
192 | HIMR | ≤ 0.2

Row | Variant | one-hybrid fitness for binding NBS DNA
193 | YTFW | ≤ 0.2
194 | SKSC | ≤ 0.2
195 | VRCG | ≤ 0.2
196 | PIKT | ≤ 0.2
197 | QYHR | 0.541
198 | QYHD | ≤ 0.2
199 | QYWR | 0.414
200 | QYWH | ≤ 0.2
201 | QYMR | 0.482
202 | QYWS | 0.204
203 | QYQC | ≤ 0.2
204 | QYMD | ≤ 0.2
205 | QYQK | ≤ 0.2
206 | QYMF | ≤ 0.2
207 | QYQR | 0.493
208 | QYHG | ≤ 0.2
209 | NPVN | ≤ 0.2
210 | YEWR | ≤ 0.2
211 | QQIF | ≤ 0.2
212 | YGVH | ≤ 0.2
213 | SDSA | ≤ 0.2
214 | TTTF | ≤ 0.2
215 | EAYV | ≤ 0.2
216 | QLSK | ≤ 0.2

Row | Variant | one-hybrid fitness for binding NBS DNA
217 | GGTS | ≤ 0.2
218 | IDHN | ≤ 0.2
219 | HIKY | ≤ 0.2
220 | SKIG | ≤ 0.2
221 | APVA | ≤ 0.2
222 | DMKT | ≤ 0.2
223 | NMKT | ≤ 0.2
224 | QMVT | 0.373
225 | QMKT | 0.75
226 | QMVN | ≤ 0.2
227 | EKHS | ≤ 0.2
228 | VRAW | ≤ 0.2
229 | HGTC | ≤ 0.2
230 | VCQG | ≤ 0.2
231 | HNDV | ≤ 0.2
232 | TFTP | ≤ 0.2
233 | WASL | ≤ 0.2
234 | AFSH | ≤ 0.2
235 | QKGN | ≤ 0.2
236 | QKHY | 0.206
237 | QKGR | 0.616
238 | QKGP | ≤ 0.2
239 | QKYR | 0.505
240 | QKYP | ≤ 0.2

Row | Variant | one-hybrid fitness for binding NBS DNA
241 | NKRR | 0.235
242 | QKHN | ≤ 0.2
243 | QKHR | 0.661
244 | DKRR | ≤ 0.2
245 | QKER | 0.363
246 | QKRR | 0.993
247 | PTNP | ≤ 0.2
248 | HCFY | ≤ 0.2
249 | IFEL | ≤ 0.2
250 | SQFR | ≤ 0.2
251 | SQRR | ≤ 0.2
252 | VILC | ≤ 0.2
253 | QAWG | ≤ 0.2
254 | NLDR | ≤ 0.2
255 | PTAP | ≤ 0.2
256 | DHKN | ≤ 0.2
257 | EVMR | ≤ 0.2
258 | TDVL | ≤ 0.2
259 | SRRL | ≤ 0.2
260 | GLRT | ≤ 0.2
261 | RKNR | 0.639
262 | RKHR | 0.648
263 | RKYR | 0.573
264 | RKNP | ≤ 0.2

Row | Variant | one-hybrid fitness for binding NBS DNA
265 | RKNC | 0.281
266 | RKHF | ≤ 0.2
267 | RKYF | ≤ 0.2
268 | RKHQ | ≤ 0.2
269 | RKYN | ≤ 0.2
270 | RKDR | 0.443
271 | GTKM | ≤ 0.2
272 | DLTE | ≤ 0.2
273 | LAPI | ≤ 0.2
274 | SAAD | ≤ 0.2
275 | NGLS | ≤ 0.2
276 | NRSI | ≤ 0.2
277 | RRTL | ≤ 0.2
278 | LHEN | ≤ 0.2
279 | HLQP | ≤ 0.2
280 | MMSM | ≤ 0.2
281 | LRWK | ≤ 0.2
282 | RKWR | 0.49
283 | RKGH | 0.301
284 | RKQR | 0.573
285 | RKWH | ≤ 0.2
286 | RKSD | ≤ 0.2
287 | RKSR | 0.581
288 | RKWP | ≤ 0.2

Row | Variant | one-hybrid fitness for binding NBS DNA
289 | RKQM | ≤ 0.2
290 | RKGP | ≤ 0.2
291 | RKSH | 0.211
292 | RKGR | 0.606
293 | RKQQ | ≤ 0.2
294 | MTIG | ≤ 0.2
295 | VDYG | ≤ 0.2
296 | AHFR | ≤ 0.2
297 | QHIC | ≤ 0.2
298 | TCFS | ≤ 0.2
299 | VSQV | ≤ 0.2
300 | PITE | ≤ 0.2
301 | GSCV | ≤ 0.2
302 | NCKS | ≤ 0.2
303 | YSQQ | ≤ 0.2
304 | MHKT | ≤ 0.2
305 | PLRH | ≤ 0.2
306 | SRLF | ≤ 0.2
307 | IRKG | ≤ 0.2
308 | HKFT | ≤ 0.2
309 | RKRR | 0.736
310 | RKRM | 0.258
311 | RKRK | 0.222
312 | PTAM | ≤ 0.2
